Screens (PubChem)
Only some compounds are listed: those with a hit (about 11% of all), similar ones and a draw of the others.
HPGD block: qHTS Assay for Inhibitors of HPGD (15-Hydroxyprostaglandin Dehydrogenase). purified HPGD, NADH fluorescence kinetic, PGE2 substrate. Potency, µM, actives largely listed as inhibitors. hit rate 4.3% among 150,000. AID 894, 2007
Target sequence (P15428 whole entry, looked up): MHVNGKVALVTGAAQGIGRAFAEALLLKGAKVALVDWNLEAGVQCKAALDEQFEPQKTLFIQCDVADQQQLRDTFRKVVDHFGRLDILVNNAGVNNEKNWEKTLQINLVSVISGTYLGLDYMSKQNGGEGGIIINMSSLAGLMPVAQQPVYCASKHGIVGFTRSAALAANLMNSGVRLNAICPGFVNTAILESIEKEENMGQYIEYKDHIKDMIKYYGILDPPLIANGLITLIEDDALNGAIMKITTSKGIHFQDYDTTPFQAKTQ
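NADH formation kinetics: reaction with 30 uM PGE2 and 1 mM NAD+ (final), 20 nM enzyme, Tris-HCl pH 8 with Tween 20, after 15 min compound preincubation at room temperature. Fluorescence change, last versus first of five reads.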
PNC inhibitor: High Content Assay for Compounds that inhibit the Assembly of the Perinucleolar Compartment; PC3M PTB-GFP, PNC prevalence imaging, 16 h; hits give low values; activity change (PNC), negative = inhibition, % at 10 µM; hit rate 3.1% among 140,000; AID 2417, 2010;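 active = readout at or below -70, meaning at least 70% loss of cells showing the perinucleolar compartment, a nuclear body marking cancer cells; inconclusive = readout between -30 and a set limit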
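Read-out is percentage of cells bearing a perinucleolar compartment, from automated 20x imaging of fixed, Hoechst-stained PC3M PTB-GFP cells. Cells were seeded 4 h, then exposed 16 h to compound (23 nl of library stock) in duplicate plates.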
ALDH1A1 block: qHTS Assay for Inhibitors of Aldehyde Dehydrogenase 1 (ALDH1A1) | Aldehyde dehydrogenase 1A1 (Homo sapiens), P00352 | Purified ALDH1A1, NADH fluorescence, propionaldehyde substrate | Potency, µM (doses to about 75.3 µM), actives largely listed as inhibitors | hit rate 7.3% among 220,000 | AID 1030, 2008
Hits are given with their value; – = inactive; ? = inconclusive; · = no result shown; [ ] = remark or other dose. Unless noted, calls follow the shape of the dose curve; as a rule, active = well fitted inhibition curve with a large enough effect (not every such curve was filed as active); inconclusive = small, poorly fitted or top-dose-only effect, or another doubt; inactive = no such curve, though single readings can be large or run the other way.

SMILES | HPGD block | PNC inhibitor | ALDH1A1 block
COc1ccc(S(=O)(=O)Nc2ccc(N3CCOCC3)cc2)cc1Br | – | – | ?
Oc1[nH]c2ccccc2c1C=Nc1ccccc1 | · | · | –
COc1ccc(N=C2C(=Nc3ccc(OC)cc3)N(c3ccc(OC)cc3)C(=S)N2c2ccccc2)cc1 | – | – | ?
CCOC(=O)c1c(NC(=O)CSc2nncs2)sc(C)c1-c1ccccc1 | – | – | ?
Cc1ccc(S(=O)(=O)NC(CC(C)C)C(=O)Nc2nccs2)cc1 (stereo not drawn) | – | – | –
C=CCn1c(-c2ccc(S(=O)(=O)N3CCOCC3)cc2)csc1=Nc1ccccc1 | – | – | ?
Cc1cc(C=O)c(C)n1-c1ccc(N2CCOCC2)cc1 | – | – | 3.16µM
NS(=O)(=O)c1ccc(CCNC(=O)CCC2COc3ccccc3O2)cc1 (stereo not drawn) | – | – | –
COc1cccc(N2CC(C(=O)Nc3nnc(SCC(=O)Nc4cc(C)on4)s3)CC2=O)c1 (stereo not drawn) | · | · | –
COC(=O)C1CCN(c2cc(=O)n(C3CCCCC3)c(=O)[nH]2)CC1 | – | – | ?
O=C(CN1C(=O)C2(OCCO2)c2ccccc21)c1ccc(Br)cc1 | · | ? | 14.1µM
CCC(C)(C)n1nnnc1CN1CCC(c2nc3ccc(C)cc3[nH]2)CC1 | – | – | 10µM
Cc1cccc[n+]1CC(=O)Nc1ccc([N+](=O)[O-])cc1Cl | – | – | –
CCc1ccc(-c2nn[nH]n2)cc1 | – | – | –
CN1[C@@H](c2ccccc2)CC(=NO)C[C@H]1c1ccccc1 | – | · | –[13.5 µM]
CCCCc1ccc(-c2csc(/C(C#N)=C\c3ccco3)n2)cc1 | – | -111 | –
O=C(c1ccccc1)N(Cc1cccnc1)C1(C(=O)Nc2ccccc2)CCCCC1 | – | -110 | –
S=c1nc(C2CCCCC2)[nH][nH]1 | 14µM | ? | ?
Cc1ccnc(NC(=O)c2ccc(N3C(=O)CCC3=O)cc2)c1 | – | – | –
Cc1cccc(N2CCN(C3=NC(=O)C(=C4CCCCC4)S3)CC2)c1 | – | ? | 6.31µM
Cc1cc(C(=O)COC(=O)Cc2n[nH]c(=O)c3ccccc23)c(C)n1-c1ccc2c(c1)OCO2 | – | ? | –
COc1ccc(OC)c(NC(=O)CC2SC(=N)N(c3ccccc3)C2=O)c1 (stereo not drawn) | · | · | –
CC1CCN(S(=O)(=O)c2ccc(Cl)cc2Br)CC1 | ? | ? | –
CN(CCC(=O)Nc1ccc(Br)cc1)Cc1ccccc1 | – | – | –
S=c1[nH]nc(CCc2ccccc2)n1-c1ccccc1 | 16µM | – | ?
SMILES | HPGD block | PNC inhibitor | ALDH1A1 block
CC(/C=C\C=C\c1ccccc1)=N\NC(=O)c1cncc(Br)c1 | · | · | 22µM
O=C(/C=C/c1ccc(Cl)cc1)NCc1ccco1 | – | – | –
COc1ccc(C=O)cc1COc1ccc(F)cc1F | 32µM | – | 8.9µM
C/C(N)=C(/C#N)C(=O)CSc1nc(C2CCCCC2)n(-c2ccccc2)n1 | – | – | 32µM
COC(=O)C1=C(C(=O)c2ccccc2)C(c2ccccc2)n2nnnc2N1 (stereo not drawn) | · | · | 28.2µM
O=C(Nc1ccc(O)cc1)C1CCCO1 (stereo not drawn) | – | – | –
FC(F)(F)c1cc(-c2ccco2)nc(N2CCN(Cc3ccccc3)CC2)n1 | – | – | 22µM
CC(C)CC(c1nnnn1C(C)C)N1CCN(c2ccccc2)CC1 (stereo not drawn) | – | – | –
CCOC(=O)N1CCC(N2Cc3cccc(C(=O)N4CCN(c5cccc(Cl)c5)CC4)c3C2=O)CC1 | · | · | –
CCCCc1ccc(NC(=S)Nc2ccc(Nc3ccc(OC)cc3)cc2)cc1 | ? | – | 7.1µM
C=C(C)C1CC=C(C)/C(=N/NC(=O)c2ccc(NC(=O)c3cccc(C)c3)cc2)C1 (stereo not drawn) | – | – | –
CCCCN(NC(C)=O)c1nc(Cl)nc(NC(C)C)n1 | – | – | –
CCOC(=O)c1cnc2c(cnn2C)c1NCCCn1ccnc1 | · | · | –
O=C(NCc1n[nH]c(=S)n1Cc1ccccc1)c1ccc(Cl)cc1Cl | · | · | 22.4µM
CCOc1cc2c3c(c1)C(C)CC(C)(C)N3C(=O)C2=O (stereo not drawn) | – | – | 0.398µM
CCS(=O)(=O)n1nc(-c2ccccc2)nc1NCc1ccco1 | – | – | –
CCn1c(=O)cc(OCC(=O)NCc2ccc(C)o2)c2ccccc21 | ? | – | 22µM
COC(=O)c1sccc1NC(=S)N1CCN(c2ccc(F)cc2)CC1 | – | – | –
C/C=C/C(=O)OCC(=O)Nc1nc2ccc(C)cc2s1 | – | – | –
COC(=O)n1c(=S)oc2cc(Cl)ccc21 | 22µM | ? | 14µM
CCCc1cc(=O)[nH]c(SCc2csc(-c3ccccc3)n2)n1 | – | ? | –
COc1ccc(-c2cc(C(=O)NCC(C)C)no2)cc1 | ? | – | –
CCOc1cc(/C=N/n2cnnc2)ccc1OCC(=O)Nc1ccccc1OC | ? | – | ?
O=c1[nH]cnc2cc(Cl)ccc12 | – | – | –
CC1CCCC(NC(=O)CSc2nnc(N)s2)C1C (stereo not drawn) | 28µM | – | ?
SMILES | HPGD block | PNC inhibitor | ALDH1A1 block
O=[N+]([O-])c1cccc(NC(=S)NCCc2ccccc2)c1 | 7.94µM | – | –
CC(C)(C)C(=O)/C(=C\c1ccc([N+](=O)[O-])cc1)n1cncn1 | ? | ? | –
Cc1cc(C)nc(SCC(=O)Nc2ncc(C(F)(F)F)cc2Cl)n1 | – | – | –
CN(C)S(=O)(=O)c1ccc(C(=O)OCC(=O)c2ccc3c(c2)NC(=O)CO3)cc1 | · | · | –
CCc1nc2cc(CC(=O)O)ccc2o1 | – | – | –
Cc1cc(NC(=O)NC2CCCN2S(=O)(=O)c2ccc(Cl)cc2)no1 (stereo not drawn) | – | – | –
COC(=O)COC(=O)CC(CC(N)=O)c1ccccc1 (stereo not drawn) | – | – | –
Cc1cc(C)c(C)c(OCC(=O)NCc2nc(-c3ccccc3)no2)c1 | – | ? | –
COc1cc2c(cc1OC)C1=C(C#N)CC/C(=N\S(=O)(=O)c3ccccc3)N1CC2 | ? | – | –
Cc1cc(C)c(C#N)c(SCc2ccc(C#N)cc2)n1 | – | – | –
CN(C)S(=O)(=O)c1cccc(-c2nn(-c3ccccc3)cc2/C=C(\C#N)c2nc3ccccc3[nH]2)c1 | – | – | –
COC(=O)c1nnc(SC)nc1C(=O)OC | – | · | –
CCOC(=O)Cc1csc(NC(=O)c2csc3c2CCCC3)n1 | ? | – | 14µM
CCOC(=O)CC(C(=O)OCC)P(=O)(c1ccccc1)c1ccccc1 (stereo not drawn) | – | – | 10µM
CCN1C(=O)c2cccc3c(S(=O)(=O)NCCCN4CCOCC4)ccc1c23 | – | ? | ?
Cc1ccc(S(=O)(=O)N(C)C)cc1NC(=S)NNC(=O)C1CC1 | – | – | –
